Laboratory results reported in article PMC6212790, “How bacterial xenogeneic silencer rok distinguishes foreign from self DNA in its resident genome”.
In all, about 33,000 sequences were measured (“e-score”: median about -0.037, highest 2% from about 0.34 on). The list comes from a sample in which the highest values are over-represented; it also holds similar and randomly drawn sequences.

What follows are sequences tested against T1, GST-Rok (full length) (Bacillus subtilis subsp. subtilis str. …, UniProt O34857 1-191) (assay: protein binding microarray; Rok is a gene silencer of Bacillus subtilis; high values mean tight binding). Conditions: protein: recombinant; tags: GST (pTH5325, pDEST15-Magic modified); dsDNA, one strand shown.
T1 sequence: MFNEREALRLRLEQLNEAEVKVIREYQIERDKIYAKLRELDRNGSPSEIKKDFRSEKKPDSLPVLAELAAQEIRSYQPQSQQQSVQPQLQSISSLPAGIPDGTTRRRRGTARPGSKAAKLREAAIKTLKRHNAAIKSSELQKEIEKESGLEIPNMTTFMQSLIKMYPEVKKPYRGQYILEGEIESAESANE
Outline: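 Every oligonucleotide joins a 25-mer constant primer to a 35-mer variable part drawn from a de Bruijn sequence of order 10, so each non-palindromic 8-mer appears at least 32 times and each palindromic 8-mer 16 times. The preference for every 8-mer is reported as a unitless, rank-based enrichment score (E-score). This score spans 0.5 for the most favored 8-mer to −0.5 for the most disfavored.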

| Sequence | binding signal |
| --- | --- |
| ATACTTAA | 0.0668 E-score |
| GAATGGCC | -0.15 E-score |
| ATATATAG | 0.416 E-score |
| CGTCGTTC | -0.0713 E-score |
| AAGAAGAG | -0.106 E-score |
| ACTCACTA | 0.177 E-score |
| GGGAATGA | -0.0881 E-score |
| AACTACTA | 0.474 E-score |
| CATGTAGC | 0.384 E-score |
| GTGGCTGA | -0.0523 E-score |
| GCCATCTA | 0.0099 E-score |
| AACTACAA | 0.34 E-score |
| CGAAACTA | 0.446 E-score |
| AGTATATC | 0.221 E-score |
| ATTTAGTG | 0.166 E-score |
| GTGGGTAA | 0.142 E-score |
| ATTTATTC | 0.219 E-score |
| TACTCTGA | -0.0307 E-score |
| ATCTCTAC | 0.0894 E-score |
| ATACCGAT | 0.342 E-score |
| CCTAACTA | 0.26 E-score |
| CAATAGTA | 0.341 E-score |
| GTCTATCA | -0.00992 E-score |
| CTAGCTTA | 0.26 E-score |

| Sequence | binding signal |
| --- | --- |
| CGTACTAA | 0.217 E-score |
| GAACAGTA | 0.264 E-score |
| AAGTCCGC | -0.0838 E-score |
| CATGTAGA | 0.374 E-score |
| ACATAACT | 0.347 E-score |
| GATGTAGC | 0.0838 E-score |
| CGTTTGTA | 0.138 E-score |
| AATTAAAC | 0.0743 E-score |
| CATTATAG | 0.255 E-score |
| GCTGTAGA | 0.0153 E-score |
| ATACTACC | 0.36 E-score |
| ACTGATAA | 0.273 E-score |
| ATCGAAAA | 0.0373 E-score |
| GGAATTAA | 0.111 E-score |
| ACATATAC | 0.289 E-score |
| ACAAATTC | 0.238 E-score |
| ACATAGAC | 0.0568 E-score |
| GGTTGTAC | 0.114 E-score |
| ATAATACA | 0.237 E-score |
| ATGGACAT | 0.0858 E-score |
| AACAACTT | 0.174 E-score |
| AGATTAAG | 0.135 E-score |
| CAGGGTTC | -0.172 E-score |
| ATATATGA | 0.287 E-score |

| Sequence | binding signal |
| --- | --- |
| ATAGCAGA | 0.144 E-score |
| TATATGGA | 0.343 E-score |
| ACGAAACT | 0.337 E-score |
| AGTAACAT | 0.242 E-score |
| GATAGATC | 0.273 E-score |
| GACCAAGA | 0.0064 E-score |
| GAAACTTC | 0.224 E-score |
| TACACATA | 0.315 E-score |
| CATATACA | 0.258 E-score |
| GCGCATAC | 0.0802 E-score |
| ATGTACCC | 0.0665 E-score |
| AATATTGA | 0.287 E-score |
| AAGGTAGG | 0.133 E-score |
| GAGAACAA | -0.119 E-score |
| GCCGTGAC | -0.176 E-score |
| CTAAACTA | 0.336 E-score |
| GATCTATA | 0.307 E-score |
| CGTAGTTA | 0.127 E-score |
| CCTAAACC | -0.152 E-score |
| AGTGGAGG | -0.0535 E-score |
| AAAATACA | 0.344 E-score |
| CTCTACAC | 0.0962 E-score |
| AACTACGC | 0.201 E-score |
| GACTACAA | 0.12 E-score |

| Sequence | binding signal |
| --- | --- |
| AGTATACA | 0.271 E-score |
| AAAAACCG | -0.0149 E-score |
| AATATTAT | 0.208 E-score |
| ATAAATAT | 0.339 E-score |
| GGTAGCGA | 0.0576 E-score |
| AGTAGCTA | 0.386 E-score |
| GCGGTAGA | 0.337 E-score |
| AGATAGAA | 0.26 E-score |
| ATATACAT | 0.302 E-score |
| ACTCTCCA | -0.0297 E-score |
| CGATAGTA | 0.384 E-score |
| AGTCCAAA | -0.0624 E-score |
| CATTTTAA | 0.0564 E-score |
| ACATGTTG | -0.0393 E-score |
| CAACTTAC | 0.216 E-score |
| ATAGTATA | 0.278 E-score |
| CAGACGAA | -0.0357 E-score |
| GAAGAAAA | -0.0942 E-score |
| GCATCGAC | 0.0744 E-score |
| ATCGGTCA | 0.0381 E-score |
| TAGCTATA | 0.346 E-score |
| AGTTATGG | 0.209 E-score |
